# High-throughput results as filed in PubChem BioAssay.
# KDM4E inh = qHTS Assay for Inhibitors of Human Jumonji Domain Containing 2E (JMJD2E) | Lysine-specific demethylase 4E (Homo sapiens), B2RXH2 | JMJD2E catalytic domain, FDH-coupled NADH fluorescence (FDH is formaldehyde dehydrogenase) | Potency, µM (highest dose often 57.1 µM), usual class: inhibitors | 230,000 compounds, 1.6% hits | AID 2147, 2009; active means well fitted inhibition curve with a large enough effect, not every such curve was filed as active; inconclusive means small, poorly fitted or top-dose-only effect, or another doubt; inactive means no such curve, though single readings can be large or run the other way; further: nearly all actives have a fitted effect of over 50% in size
# Target sequence (B2RXH2 1-337 limits assumed): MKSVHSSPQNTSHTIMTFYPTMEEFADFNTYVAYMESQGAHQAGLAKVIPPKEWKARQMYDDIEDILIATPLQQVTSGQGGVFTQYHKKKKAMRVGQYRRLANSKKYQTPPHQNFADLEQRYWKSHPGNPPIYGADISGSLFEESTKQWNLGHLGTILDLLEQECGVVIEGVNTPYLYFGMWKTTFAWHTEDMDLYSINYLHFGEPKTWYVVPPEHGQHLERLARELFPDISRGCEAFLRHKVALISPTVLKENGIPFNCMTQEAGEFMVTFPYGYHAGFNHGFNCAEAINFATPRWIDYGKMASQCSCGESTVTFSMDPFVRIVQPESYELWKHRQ
# Tau fibril FP = qHTS for Inhibitors of Tau Fibril Formation, Fluorescence Polarization. Microtubule-associated protein tau (Homo sapiens), P10636. K18 P301L tau heparin fibrillization, Alexa594 FP, 6 h. Potency, µM (series often up to 57.7 µM), actives largely listed as inhibitors. 280,000 compounds, 0.39% hits. AID 1468, 2008; further: nearly all actives have a fitted effect of over 55% in size
# Target sequence (P10636 561-689 P618L limits assumed): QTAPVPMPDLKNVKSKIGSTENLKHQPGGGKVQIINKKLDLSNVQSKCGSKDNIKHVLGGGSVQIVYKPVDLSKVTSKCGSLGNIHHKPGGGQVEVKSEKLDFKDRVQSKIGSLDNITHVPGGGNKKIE
#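 K18 P301L tau (15 uM unlabeled/0.24 uM Alexa 594-labeled, final) + compound + heparin 20 uM final; 100 mM NaOAc pH 7; 6 hr 37 C; ThT 30 uM final added, 1 hr RT; FP ex 555/em 632 nm.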
# Tau fluor counter = Counterscreen qHTS for Inhibitors of Tau Fibril Formation, Fluorescence Polarization | AID 1463, 2008 | Potency, µM (titrated, usually from 57.7 µM) | 280,000 compounds, 0.93% hits | tau K18 P301L Alexa594 fluorescence, heparin fibrillization; further: nearly all actives have a fitted effect of over 55% in size
#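 Human tau K18 P301L (15 uM unlabeled, 0.24 uM Alexa 594-labeled) in 100 mM sodium acetate pH 7 with 20 uM heparin, 6 hr at 37 C. ThT 30 uM added, 1 hr ambient; Alexa 594 FP and total fluorescence read at 555/632 nm.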
# Tau ThT inhib = qHTS for Inhibitors of Tau Fibril Formation, Thioflavin T Binding; Microtubule-associated protein tau (Homo sapiens), P10636; recombinant tau K18 P301L (four-repeat tau fragment), heparin-induced fibrillization, ThT fluorescence; Potency, µM (highest dose often 57.4 µM), usual class: inhibitors; 270,000 compounds, 2.1% hits; further: nearly all actives have a fitted effect of over 55% in size
#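 Heparin-induced (20 uM) aggregation of recombinant human K18 P301L tau, 15 uM unlabeled with 0.24 uM labeled, pH 7 acetate buffer, 6 hr at 37 C with compound. Fibrils quantified by 30 uM ThT fluorescence after 1 hr ambient incubation.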
# NPSR antagonist = qHTS Assay for Antagonists of the Neuropeptide S Receptor: cAMP Signal Transduction; Q6W5P4; CHO-NPSR cells, cAMP TR-FRET, antagonist mode; Potency, µM (doses to about 38.3 µM), usual class: inhibitors; 220,000 compounds, 1% hits; further: nearly all actives have a fitted effect of over 50% in size
# PNC inhibitor = High Content Assay for Compounds that inhibit the Assembly of the Perinucleolar Compartment. PC3M PTB-GFP, PNC prevalence imaging, 16 h; active compounds read low. activity change (PNC), negative = inhibition, % at 10 µM. 140,000 compounds, 3.1% hits. AID 2417, 2010;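 active means readout at or below -70, meaning at least 70% loss of cells showing the perinucleolar compartment, a nuclear body marking cancer cells; inconclusive means readout between -30 and a set limit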
#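 Read-out is percentage of cells bearing a perinucleolar compartment, from automated 20x imaging of fixed, Hoechst-stained PC3M PTB-GFP cells. Cells were seeded 4 h, then exposed 16 h to compound (23 nl of library stock) in duplicate plates.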
# Hits are given with their value; . = inactive; ? = inconclusive; / = not tested or not shown; [ ] = remark or other dose. Only some compounds are listed: those with a hit (about 5.1% of all), similar ones and a draw of the others. Unless noted, the call rests on the fitted dose curve; in most records, active means well fitted curve in the direction sought with a large enough effect; inconclusive means small, poorly fitted or top-dose-only effect, or another doubt; inactive means no such curve, though single readings can be large; an effect the other way counts as inactive or inconclusive.
SMILES,KDM4E inh,Tau fibril FP,Tau fluor counter,Tau ThT inhib,NPSR antagonist,PNC inhibitor
CCN(CC)c1ccc(NC2=C(Cl)C(=O)c3ccccc3C2=O)cc1,7.1µM,5µM,2.2µM[quencher],2.8µM,13µM,?
Cc1cc(N2CCOCC2)ccc1/C=C1\SC(=O)N(C(C)C)C1=O,.,.,?,?,.,.
COc1ccc(CCNC(=O)CCCn2c(=O)c3ccccc3n(CC(=O)Nc3ccc(C)cc3Cl)c2=O)cc1OC,/,.,.,.,/,/
N#Cc1sc2nc(N3CCCCC3)c3c(c2c1N)CCCC3,?,.,16µM[quencher],?,?,.
CC(C)CC(=O)Nc1cc(-c2ccccc2F)nn1-c1ccccc1,/,.,.,.,/,/
CCN(CC)c1ccc(/C=N/NC(=O)c2ccccn2)cc1,.,.,.,10µM,.,/
COc1cc(NC(=O)c2cccs2)c(OC)cc1NC(=O)c1ccco1,.,.,.,.,.,-114
COc1ccc(NC(=O)c2ccco2)cc1NC(=O)COc1ccc(Cl)c(C)c1,/,.,.,?,/,/
N=C(N)S/C=C\C(=O)O,.,?,.,28.2µM,/,/
O=C(NC1CC(=O)N(c2ccc(F)cc2)C1)C(c1ccccc1)c1ccccc1 (stereo unspecified),/,?,.,.,/,/
O=c1[nH]c(=O)n(Cc2ccccc2)c2nc(-c3ccc(Oc4ccc(F)cc4)c([N+](=O)[O-])c3)n(CCO)c12,.,.,.,?,6.3µM,.
CCOc1cccc(CNC(=O)c2ccc(N3CCCC3)c(NC(=O)NCc3ccc(F)cc3)c2)c1,/,.,.,.,/,/
Cc1ccc(-c2cc(C(F)F)n3ncc(C(=O)Nc4c(C)nn(Cc5ccccc5Cl)c4C)c3n2)cc1,.,.,.,?,3.98µM,.
CCc1cccc(NC(=O)Cn2c(=O)n(CCc3ccc(OC)c(OC)c3)c(=O)c3ccccc32)c1,/,?,.,.,/,/
Cc1ccc(N2CCN(c3ccc(NCc4nc5ccccc5n4C)cc3)CC2)cc1,?,.,?,2.5µM,.,?
CN(CC(=O)NCc1ccc(Cl)cc1)S(=O)(=O)c1ccc2[nH]c3c(c2c1)CCCC3,/,.,?,.,/,/
Cc1ccccc1CNC(=O)CCSCc1cnn(-c2ccccc2)c1-n1cccc1,/,.,.,?,/,/
CCc1ccccc1NC(=O)C1(S(=O)(=O)c2ccc(Cl)cc2)CC1,/,.,.,.,/,/
CC(=O)Nc1ccc2nc3ccccc3nc2c1,14µM,?,.,?,.,/
CC1(C)OC(=O)C(=CNc2cccc(O)c2)C(=O)O1,.,.,.,.,.,.
CC(C)C(C(=O)O)N1C(=O)/C(=C/C=C/c2ccco2)SC1=S (stereo unspecified),?,25µM,?,13µM,.,.
Cc1ccc(NC2=Nc3ccccc3N3C2=Nc2c(c(C)nn2-c2ccccc2)C3c2ccc(O)c(O)c2)cc1 (stereo unspecified),28µM,.,?,.,?,.
O=S(=O)(c1cccc(-c2nnco2)c1)N1CCCC1,.,.,.,.,.,-107
Cc1ccc2[nH]c3c(NCc4ccco4)ncnc3c2c1,?,.,.,?,.,.
Cc1c(C(=O)Nc2nc3ccccc3[nH]2)oc2ccccc12,3.2µM,.,.,.,.,.
SMILES,KDM4E inh,Tau fibril FP,Tau fluor counter,Tau ThT inhib,NPSR antagonist,PNC inhibitor
Cc1cc(C)nc(NC(=O)c2ccc([N+](=O)[O-])o2)n1,.,.,.,.,.,-86
COc1cc(C(=O)OCc2cc(=O)n3nc(C4CCCCC4)sc3n2)cc(OC)c1OC,/,.,.,.,/,/
Cc1ccc(NS(=O)(=O)c2ccc(N3CCN(c4ccc(O)cc4)CC3)c([N+](=O)[O-])c2)c(C)c1,.,.,11.2µM[quencher],14.1µM,.,.
C=CCc1cccc(CNc2nc3ccccc3n2C(C)C)c1O,.,.,11.2µM[quencher],.,?,.
O=C(CCc1ccccc1)Nc1cc2c(cc1Cl)OCCO2,.,.,.,.,.,-109.0
CCCCOC(=O)c1ccc(NC(=O)c2c(OC)cccc2OC)cc1,.,.,.,.,.,/
O=C(N/N=C/c1ccc([N+](=O)[O-])o1)c1ccc(O)cc1,?,.,.,10µM,13µM,.
CN(C)c1ccnc(C(=O)O)c1,2.8µM,.,.,.,.,/
N/C(CN1CCCC1=O)=N\O,.,.,.,.,.,.
CCCCS(=O)(=O)N1CCc2nc(COc3ccccc3)c3c(c2C1)CO[C@@H](C)C3,.[11.4 µM],.[11.6 µM],.[11.6 µM],.[11.5 µM],/,/
CN1CCc2c(n(CC(O)CNCc3ccccc3)c3ccccc23)C1=O (stereo unspecified),.,.,.,.,.,/
COc1ccc(NC2C[C@H]3CCCC(=O)N4CC[C@@H](C2)[C@@H]34)cc1 (stereo partly specified),/,.,.,.,/,/
COc1ccc2c(c1)c(/C=N/Nc1nc3ccccc3[nH]1)c(C)n2C,?,?,28.2µM[quencher],22.4µM,?,/
O=C(COc1ccc(Cl)cc1)Nc1nnc(S(=O)(=O)N2CCCCCC2)s1,/,.,.,?,/,/
N#Cc1ccc(NC(=O)Nc2cccc(C#N)c2)cc1,.,?,?,?,.,/
O=C(Nc1ccc(F)cc1F)c1ccc(CN2CC(=O)N3CCCCC3C2=O)cc1 (stereo unspecified),/,.,.,.,/,/
C/C(=N\NC(=O)CC1(C)OCCO1)c1cccs1,.,.,.,.,.,-88
O=C1CCCC2=C1C(c1ccccc1)C1C(=O)c3ccccc3C1=N2 (stereo unspecified),.,.,.,.,.,?
O=C(Nc1ccccc1)Oc1ccc[nH]c1=O,22µM,.,.,/,.,/
COc1cccc(Nc2sc(C(=O)c3ccc(F)cc3)c(N)c2C(=O)NCc2ccc(Cl)cc2)c1,/,?,?,20µM,/,/
c1ccc(-c2nc(-c3cccnc3)n[nH]2)cc1,.,.,.,.,.,?
COc1cc(/C=C/C(=O)N2CCC=CC2=O)cc(OC)c1OC,.,?,.,8.91µM,/,/
O=C1C(Cl)=C(N2CCCCC2)C(=O)C(Cl)=C1c1cnc(N2CCCCC2)s1,14µM,22µM,?,16µM,6.3µM,?
